# Reference: PubChem BioAssay (EPA / NIEHS)
# Results filed as inconclusive are left out. Calls of active or inactive are those of the source. The calls were made as follows, unless noted: active = hit-call score of the fitted dose curve at least 0.9, where 1 is the maximum; inactive = score below 0.9.
# Key:
# [1] = read-out: Cyclin D2 (CCND2), CCND2 (gene 894); assay: LTEA_HepaRG_CCND2: Life Technologies and Expression Analysis (LTEA) Assay for Cyclin D2 (CCND2) using HepaRG (AID 2283449); settings: mRNA level, 48 h; actives raise or lower the signal;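 also: CCND2 transcript measured by TaqMan qRT-PCR and normalised to three housekeeping genes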
# How it was run: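 Differentiated human HepaRG cells were exposed for 48 h in serum-free induction medium to eight half-log concentrations topping at 100 uM (0.5% DMSO vehicle). CCND2 mRNA was quantified by TaqMan qRT-PCR, normalised to ACTB, GAPDH and POLR2A, and fitted bidirectionally against DMSO.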
# [2] = CEETOX_H295R_CORTIC: CeeTox H295R High-throughput Steroidogenesis Assay for Corticosterone (CORTIC) (AID 2283437); settings: actives raise or lower the signal;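 also: corticosterone secreted into medium quantified by mass spectrometry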;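 as to AC50: human H295R adrenal cells prestimulated with forskolin before chemical exposure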
# How it was run: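 H295R cells were prestimulated 48 h with 10 uM forskolin, then exposed 48 h to test chemical in 0.1% DMSO. Medium corticosterone was MTBE-extracted and quantified by HPLC-MS/MS; bidirectional fit versus DMSO baseline.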
# [3] = CEETOX_H295R_CORTISOL: CeeTox H295R High-throughput Steroidogenesis Assay for Cortisol (AID 2283438); settings: actives raise or lower the signal;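 also: cortisol secreted into medium quantified by LC-MS/MS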
# How it was run: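 Forskolin 10 uM 48 h prestim → test cmpd in DMSO (0.1% final) 48 h → medium MTBE-extracted → LC-MS/MS cortisol vs 7-pt std curve. Gain/loss of signal fitted vs DMSO. MTT viability in same wells.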
# [4] = CEETOX_H295R_ESTRADIOL: CeeTox H295R High-throughput Steroidogenesis Assay for Estradiol (AID 2283440); settings: actives raise or lower the signal;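 also: estradiol secreted into medium quantified by LC-MS/MS after dansyl derivatisation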
# How it was run: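 Estradiol in spent medium measured by LC-MS/MS after dansyl chloride derivatisation. Forskolin-primed (10 uM, 48 h) human adrenal H295R cells received test chemical 48 h at 0.1% DMSO; concentrations lowered until MTT viability >/=70%.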
# [5] = CEETOX_H295R_ESTRONE: CeeTox H295R High-throughput Steroidogenesis Assay for Estrone (AID 2283441); settings: actives raise or lower the signal;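 also: estrone secreted into medium measured by LC-MS/MS after dansyl derivatization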;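 as to AC50: human adrenal H295R cells prestimulated with forskolin for two days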
# How it was run: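 H295R cells prestimulated 48 h with 10 uM forskolin, then exposed 48 h to chemicals in 0.1% DMSO final; estrone in medium extracted with MTBE, dansyl-derivatized, quantified by HPLC-MS/MS; bidirectional fitting versus DMSO, viability by MTT.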
# [6] = CEETOX_H295R_PROG: CeeTox H295R High-throughput Steroidogenesis Assay for Progesterone (PROG) (AID 2283442); settings: actives raise or lower the signal;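 as to AC50: human H295R adrenal cells primed with 10 µM forskolin before dosing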
# How it was run: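 Progesterone secreted by human H295R cells was measured by LC-MS/MS following 48 h chemical exposure at 0.1% DMSO, preceded by 48 h forskolin (10 uM) stimulation. Same-well MTT viability; cytotoxic concentrations diluted 10- or 100-fold and retested.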
# [7] = read-out: Tumor necrosis factor receptor superfamily member 6 (Homo sapiens) (UniProt P25445); assay: LTEA_HepaRG_FAS: Life Technologies and Expression Analysis (LTEA) Assay for Fas cell surface death receptor (FAS) using HepaRG (AID 2283447); settings: mRNA level, 48 h; actives raise or lower the signal
# How it was run: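 Differentiated human HepaRG cells, pre-cultured 48 h, were exposed in duplicate for 48 h to 8-point half-log concentrations (top 100 uM, 0.5% DMSO) in serum-free induction medium; FAS mRNA measured by qRT-PCR, normalized to ACTB/GAPDH/POLR2A, bidirectional fit versus DMSO.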
# [8] = molecular target: Peroxisome proliferator-activated receptor gamma (Homo sapiens) (UniProt P37231); assay: OT_PPARg_PPARgSRC1_0480: Odyssey Thera (OT) 8-hour Protein-Complementation Assay for Peroxisome Proliferator-activated Receptor Gamma / SRC-1 Co-activator (AID 2283387; active = hit-call score of the fitted dose curve at least 0.9, where 1 is the maximum;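 also: nuclear to cytoplasmic split Venus YFP fluorescence ratio reporting PPARg SRC-1 interaction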)
# How it was run: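 Protein-fragment complementation in HEK293T: Venus YFP halves (residues 1-158, 159-239, mutated to IFP1/IFP2) fused to PPARg/SRC-1. 8 h exposure; N/C ratio at 488 nm; DMSO negative control.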
# [9] = molecular target: Peroxisome proliferator-activated receptor gamma (Homo sapiens) (UniProt P37231); assay: OT_PPARg_PPARgSRC1_1440: Odyssey Thera (OT) 24-hour Protein-Complementation Assay for Peroxisome Proliferator-activated Receptor Gamma/ SRC-1 Co-activator (AID 2283388; active = hit-call score of the fitted dose curve at least 0.9, where 1 is the maximum;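 also: nuclear to cytoplasmic ratio of reconstituted Venus YFP fluorescence in fixed imaged cells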)
# How it was run: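 Readout is the 488 nm N/C fluorescence ratio from fixed, Draq5-stained HEK293T cells after 24 h compound exposure. Cells carried transiently transfected PPARg and SRC-1 fused to Venus fragments, transfected 48 h before treatment.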
# [10] = CEETOX_H295R_ANDR: CeeTox H295R High-throughput Steroidogenesis Assay for Androstenedione (ANDR) (AID 2283436); settings: actives raise or lower the signal
# How it was run: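 H295R human adrenal cells (passages ≤10) were exposed to test chemicals for 48 h; androstenedione in medium was MTBE-extracted and quantified by HPLC-MS/MS against a 7-point standard curve. Bidirectional fitting used DMSO as baseline.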
# Chain of Peroxisome proliferator-activated receptor gamma (Homo sapiens) (P37231 whole entry, looked up, the tested form may be a part): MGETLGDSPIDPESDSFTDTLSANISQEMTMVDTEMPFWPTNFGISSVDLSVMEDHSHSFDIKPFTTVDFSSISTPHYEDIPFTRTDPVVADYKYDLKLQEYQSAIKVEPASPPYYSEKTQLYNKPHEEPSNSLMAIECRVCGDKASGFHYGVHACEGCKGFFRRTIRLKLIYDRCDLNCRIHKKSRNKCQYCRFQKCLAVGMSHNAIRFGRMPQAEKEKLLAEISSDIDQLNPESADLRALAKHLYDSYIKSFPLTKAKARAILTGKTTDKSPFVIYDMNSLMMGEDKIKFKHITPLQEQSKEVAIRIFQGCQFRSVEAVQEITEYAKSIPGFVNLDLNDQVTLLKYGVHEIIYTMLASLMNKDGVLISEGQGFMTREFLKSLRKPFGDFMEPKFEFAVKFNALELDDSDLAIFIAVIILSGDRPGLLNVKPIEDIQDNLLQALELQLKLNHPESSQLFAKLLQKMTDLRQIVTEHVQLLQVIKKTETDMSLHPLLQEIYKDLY
smiles,measurement,setting,value
CN(C)C(=S)S,outcome,[1],inactive
CC(C)=CC1C(C(=O)OCc2cccc(Oc3ccccc3)c2)C1(C)C (centres undefined),outcome,[2],inactive
same,outcome,[3],inactive
same,outcome,[4],inactive
same,outcome,[5],inactive
same,AC50,[6],25.8 µM (active)
CCCCCCCCCCCCc1cccc(S(=O)(=O)O)c1,outcome,[7],inactive
OCCN(CCO)CCO,outcome,[7],inactive
same,outcome,[1],inactive
COc1ccc(N)cc1,outcome,[8],inactive
same,outcome,[9],inactive
same,outcome,[2],inactive
same,outcome,[3],inactive
same,AC50,[6],16.4 µM (active)
Cc1cc(C(C)(C)c2ccc(O)c(C)c2)ccc1O,AC50,[10],5 µM (active)
same,outcome,[2],inactive
same,AC50,[3],5 µM (active)
same,outcome,[6],inactive
Cc1cc(C)cc(C)c1,outcome,[6],inactive
same,outcome,[1],inactive
CCC[CH2][Sn]([Cl])([Cl])[CH2]CCC,outcome,[8],inactive
same,outcome,[9],inactive
same,outcome,[2],inactive
same,outcome,[3],inactive
same,outcome,[4],inactive
same,outcome,[5],inactive
same,outcome,[6],inactive
OC(Cc1ccccc1Cl)(Cn1cncn1)C1(Cl)CC1 (centres undefined),AC50,[2],6.94 µM (active)
same,AC50,[3],6.05 µM (active)
same,AC50,[4],3.86 µM (active)
same,AC50,[5],7.74 µM (active)
same,AC50,[6],6.41 µM (active)
CC(C)(COCC1CO1)COCC1CO1 (centres undefined),outcome,[2],inactive
same,outcome,[3],inactive
same,outcome,[4],inactive
same,outcome,[5],inactive
same,outcome,[6],inactive
Cc1ccccc1OP(=O)(Oc1ccccc1C)Oc1ccccc1C,outcome,[10],inactive
same,outcome,[2],inactive
same,outcome,[3],inactive
same,outcome,[6],inactive
C[C@]12CC[C@@H](O)C[C@@H]1CC[C@@H]1[C@@H]2CC[C@]2(C)C(=O)CC[C@@H]12,AC50,[2],1.98 µM (active)
same,outcome,[3],inactive
same,AC50,[6],3.65 µM (active)
CC(C)O.CC(C)O.OCCN(CCO)CCO.OCCN(CCO)CCO.[Ti],outcome,[7],inactive
same,outcome,[1],inactive
N#Cc1cccnc1,outcome,[8],inactive
same,outcome,[9],inactive
same,outcome,[7],inactive
same,outcome,[1],inactive
Cc1cc(Cl)ccc1O,outcome,[8],inactive
same,outcome,[9],inactive
same,outcome,[2],inactive
same,outcome,[3],inactive
same,outcome,[6],inactive
CC(=Cc1ccccc1)[N+](=O)[O-],outcome,[9],inactive
OC(Cc1ccccc1Cl)(Cn1[nH]cnc1=S)C1(Cl)CC1 (centres undefined),outcome,[10],inactive
same,outcome,[2],inactive
same,outcome,[3],inactive
same,outcome,[6],inactive
COc1ccccc1N,outcome,[8],inactive
same,outcome,[9],inactive
same,outcome,[7],inactive
same,outcome,[1],inactive
CC(C)(C)c1ccccc1O,outcome,[8],inactive
same,outcome,[9],inactive
same,outcome,[2],inactive
same,outcome,[3],inactive
same,outcome,[6],inactive
same,outcome,[7],inactive
same,outcome,[1],inactive
Oc1c(Br)cc(Br)cc1Br,outcome,[8],inactive
same,outcome,[9],inactive
same,outcome,[4],inactive
same,outcome,[5],inactive
same,AC50,[6],41.3 µM (active)
CC(C)(C)c1cc([N+](=O)[O-])cc(C(C)(C)C)c1O,outcome,[4],inactive
same,outcome,[5],inactive
same,outcome,[6],inactive
